# In the supplement of paper PMC10037445:
# In all, about 2,900 compounds were measured (“NF-kB SEAP reporter activity, fold change vs agonist alone”: median about 0.99, highest 2% from about 2.6 on). Many of the other results were omitted from the sample, so the highest values are more common in it than they were.
# Assays:
# [1] = tested on: RAW-Dual; test: NF-kB SEAP reporter activity, fold change vs agonist alone; cytotoxicity flag (confluency mask): not cytotoxic; higher = enhanced NF-kB activity
# How it was run: (§1)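 Supernatant from RAW-Dual macrophages was read after 20 hours for IRF by QuantiLuc luminescence and for NF-κB by QuantiBlue absorbance at 620 nm. The cells (50,000 cells/well in DMEM, 384-well plates, 37 °C, 5% CO2) had received 50 nL of library stock by pin tool and, 1 h later, a PRR agonist. Reporter activity is expressed relative to agonist-alone wells as fold change, and wells were flagged cytotoxic if IncuCyte confluency was under 70% of agonist controls in both mask sets.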
# [2] = tested on: RAW-Dual; test: NF-kB SEAP reporter activity, fold change vs agonist alone; higher = enhanced NF-kB activity; details: library stock concentration (final ~1000-fold dilution): 10 mM
# How it was run: as §1
# [3] = tested on: RAW-Dual; test: NF-kB SEAP reporter activity, fold change vs agonist alone; cytotoxicity flag (confluency mask): cytotoxic (confluency <70% of control); higher = enhanced NF-kB activity
# How it was run: as §1
# [4] = agonist: ODN 1826 (TLR9) 0.5 ug/mL
# [5] = agonist: Pam2CSK4 (TLR2/6) 0.1 ug/mL
# [6] = agonist: Pam3CSK4 (TLR2/1) 0.1 ug/mL
# [7] = cytotoxicity flag (confluency mask): not cytotoxic, agonist: Imiquimod (TLR7) […]
# [8] = cytotoxicity flag (confluency mask): not cytotoxic, agonist: MPLA (TLR4) […]
# [9] = cytotoxicity flag (confluency mask): cytotoxic (confluency <70% of control), agonist: Imiquimod (TLR7) […]
# [10] = cytotoxicity flag (confluency mask): cytotoxic (confluency <70% of control), agonist: MPLA (TLR4) […]
compound,measurement,setting,value
CNCCC(Oc1ccccc1C)c1ccccc1.Cl (configuration not stated) (library stock concentration (final ~1000-fold dilution): 10 mM),NF-kB SEAP reporter activity,[1]; agonist: LPS (TLR4) 0.1 ug/mL,1.15
same,NF-kB SEAP reporter activity,[1]; [4],0.76
same,NF-kB SEAP reporter activity,[1]; [5],0.791
same,NF-kB SEAP reporter activity,[1]; [6],1.01
CNCCC(Oc1ccccc1C)c1ccccc1.Cl (configuration not stated),NF-kB SEAP reporter activity,[2]; [7],1.52
same,NF-kB SEAP reporter activity,[2]; [8],1.15
NC(=O)C(=Cn1cnc(-c2cc(C(F)(F)F)cc(C(F)(F)F)c2)n1)c1cncnc1,NF-kB SEAP reporter activity,[2]; [7],0.765
same,NF-kB SEAP reporter activity,[2]; [8],0.772
NC(=O)C(=Cn1cnc(-c2cc(C(F)(F)F)cc(C(F)(F)F)c2)n1)c1cncnc1 (library stock concentration (final ~1000-fold dilution): 10 mM),NF-kB SEAP reporter activity,[1]; agonist: LPS (TLR4) 0.1 ug/mL,0.331
same,NF-kB SEAP reporter activity,[1]; [4],0.334
same,NF-kB SEAP reporter activity,[1]; [5],0.13
same,NF-kB SEAP reporter activity,[1]; [6],0.148
COc1cc2ncnc(Nc3ccc(Oc4ccccc4)cc3C)c2cc1OC.Cl,NF-kB SEAP reporter activity,[2]; [7],1.37
same,NF-kB SEAP reporter activity,[2]; [8],0.792
COc1cc2ncnc(Nc3ccc(Oc4ccccc4)cc3C)c2cc1OC.Cl (library stock concentration (final ~1000-fold dilution): 10 mM),NF-kB SEAP reporter activity,[1]; agonist: LPS (TLR4) 0.1 ug/mL,1.05
same,NF-kB SEAP reporter activity,[1]; [4],0.422
same,NF-kB SEAP reporter activity,[1]; [5],0.297
same,NF-kB SEAP reporter activity,[1]; [6],0.42
CN(C)CC1CCn2cc(c3ccccc32)C2=C(C(=O)NC2=O)c2cn(c3ccccc23)CCO1.Cl (configuration not stated),NF-kB SEAP reporter activity,[2]; [9],1.68
same,NF-kB SEAP reporter activity,[2]; [10],2.13
CN(C)CC1CCn2cc(c3ccccc32)C2=C(C(=O)NC2=O)c2cn(c3ccccc23)CCO1.Cl (configuration not stated) (library stock concentration (final ~1000-fold dilution): 10 mM),NF-kB SEAP reporter activity,[3]; agonist: LPS (TLR4) 0.1 ug/mL,3.03
same,NF-kB SEAP reporter activity,[3]; [4],0.276
same,NF-kB SEAP reporter activity,[3]; [5],1.55
same,NF-kB SEAP reporter activity,[3]; [6],1.77
O=C(Nc1ccc([N+](=O)[O-])cc1O)Nc1ccccc1Br,NF-kB SEAP reporter activity,[2]; [9],1.47
same,NF-kB SEAP reporter activity,[2]; [10],1.48
CS(=O)(=O)Nc1ccc([N+](=O)[O-])cc1Oc1ccccc1,NF-kB SEAP reporter activity,[2]; [7],0.516
same,NF-kB SEAP reporter activity,[2]; [8],1.08
O=C(Nc1ccccc1)c1cc([N+](=O)[O-])ccc1Cl,NF-kB SEAP reporter activity,[2]; [7],1.37
same,NF-kB SEAP reporter activity,[2]; [8],0.89
CS(=O)(=O)Nc1ccc([N+](=O)[O-])cc1Oc1ccccc1 (library stock concentration (final ~1000-fold dilution): 10 mM),NF-kB SEAP reporter activity,[1]; agonist: LPS (TLR4) 0.1 ug/mL,1.05
same,NF-kB SEAP reporter activity,[1]; [4],0.993
same,NF-kB SEAP reporter activity,[1]; [5],0.937
same,NF-kB SEAP reporter activity,[1]; [6],0.873
O=C(Nc1ccc([N+](=O)[O-])cc1O)Nc1ccccc1Br (library stock concentration (final ~1000-fold dilution): 10 mM),NF-kB SEAP reporter activity,[3]; agonist: LPS (TLR4) 0.1 ug/mL,2.98
same,NF-kB SEAP reporter activity,[3]; [4],2.14
same,NF-kB SEAP reporter activity,[3]; [5],0.989
same,NF-kB SEAP reporter activity,[3]; [6],1.7
O=C(Nc1ccccc1)c1cc([N+](=O)[O-])ccc1Cl (library stock concentration (final ~1000-fold dilution): 10 mM),NF-kB SEAP reporter activity,[1]; agonist: LPS (TLR4) 0.1 ug/mL,0.722
same,NF-kB SEAP reporter activity,[1]; [4],0.873
same,NF-kB SEAP reporter activity,[1]; [5],0.881
same,NF-kB SEAP reporter activity,[1]; [6],0.836
FC(F)F.N=C(N)NCCCC1NC(=O)C(CCCCN)NC(=O)C(Cc2ccc(O)cc2)NC(=O)C(CC(=O)O)NC(=O)CNC1=O.O=C(O)C(F)(F)F.O=CO (configuration not stated) (library stock concentration (final ~1000-fold dilution): 10 mM),NF-kB SEAP reporter activity,[1]; agonist: LPS (TLR4) 0.1 ug/mL,1.23
same,NF-kB SEAP reporter activity,[1]; [4],0.997
same,NF-kB SEAP reporter activity,[1]; [5],1.14
same,NF-kB SEAP reporter activity,[1]; [6],0.899
FC(F)F.N=C(N)NCCCC1NC(=O)C(CCCCN)NC(=O)C(Cc2ccc(O)cc2)NC(=O)C(CC(=O)O)NC(=O)CNC1=O.O=C(O)C(F)(F)F.O=CO (configuration not stated),NF-kB SEAP reporter activity,[2]; [7],0.972
same,NF-kB SEAP reporter activity,[2]; [8],1.04
c1cc(-c2cnn3cc(-c4ccc(N5CCNCC5)cc4)cnc23)c2cccnc2c1,NF-kB SEAP reporter activity,[2]; [9],0.258
same,NF-kB SEAP reporter activity,[2]; [10],0.269
COc1cc(-c2cc(-c3cccc(O)c3)cnc2N)cc(OC)c1OC,NF-kB SEAP reporter activity,[2]; [7],1.24
same,NF-kB SEAP reporter activity,[2]; [8],1.77
c1cc(-c2cnn3cc(-c4ccc(N5CCNCC5)cc4)cnc23)c2cccnc2c1 (library stock concentration (final ~1000-fold dilution): 10 mM),NF-kB SEAP reporter activity,[3]; agonist: LPS (TLR4) 0.1 ug/mL,0.202
same,NF-kB SEAP reporter activity,[3]; [4],0.193
same,NF-kB SEAP reporter activity,[3]; [5],0.0775
same,NF-kB SEAP reporter activity,[3]; [6],0.149
COc1cc(-c2cc(-c3ccc(N4CCNCC4)cc3)cnc2C)cc(OC)c1OC,NF-kB SEAP reporter activity,[2]; [7],1.28
same,NF-kB SEAP reporter activity,[2]; [8],1.94
COc1cc(-c2cc(-c3ccc(N4CCNCC4)cc3)cnc2C)cc(OC)c1OC (library stock concentration (final ~1000-fold dilution): 10 mM),NF-kB SEAP reporter activity,[1]; agonist: LPS (TLR4) 0.1 ug/mL,3.37
same,NF-kB SEAP reporter activity,[1]; [4],0.202
same,NF-kB SEAP reporter activity,[1]; [5],1.29
same,NF-kB SEAP reporter activity,[1]; [6],1.57
COc1cc(-c2cc(-c3cccc(O)c3)cnc2N)cc(OC)c1OC (library stock concentration (final ~1000-fold dilution): 10 mM),NF-kB SEAP reporter activity,[1]; agonist: LPS (TLR4) 0.1 ug/mL,1.87
same,NF-kB SEAP reporter activity,[1]; [4],1.54
same,NF-kB SEAP reporter activity,[1]; [5],1.09
same,NF-kB SEAP reporter activity,[1]; [6],1.39
C[C@@H]1O[C@@H](O[C@H]2[C@H](OC(=O)[C@]34CCC(C)(C)C[C@H]3C3=CC[C@@H]5[C@@]6(C)C[C@H](O)[C@H](O[C@@H]7O[C@H](CO)[C@@H](O)[C@H](O)[C@H]7O)[C@@](C)(CO)[C@@H]6CC[C@@]5(C)[C@]3(C)CC4)O[C@H](CO)[C@@H](O)[C@@H]2O)[C@H](O)[C@H](O)[C@H]1O[C@@H]1OC[C@@H](O)[C@H](O)[C@H]1O,NF-kB SEAP reporter activity,[2]; [7],0.83
same,NF-kB SEAP reporter activity,[2]; [8],1.01
C[C@@H]1O[C@@H](O[C@H]2[C@H](OC(=O)[C@]34CCC(C)(C)C[C@H]3C3=CC[C@@H]5[C@@]6(C)C[C@H](O)[C@H](O[C@@H]7O[C@H](CO)[C@@H](O)[C@H](O)[C@H]7O)[C@@](C)(CO)[C@@H]6CC[C@@]5(C)[C@]3(C)CC4)O[C@H](CO)[C@@H](O)[C@@H]2O)[C@H](O)[C@H](O)[C@H]1O[C@@H]1OC[C@@H](O)[C@H](O)[C@H]1O (library stock concentration (final ~1000-fold dilution): 10 mM),NF-kB SEAP reporter activity,[1]; agonist: LPS (TLR4) 0.1 ug/mL,1.11
same,NF-kB SEAP reporter activity,[1]; [4],0.984
same,NF-kB SEAP reporter activity,[1]; [5],1.04
same,NF-kB SEAP reporter activity,[1]; [6],1.19
